Laboratory results from ChEMBL document CHEMBL3988442, “University of Dundee, Small-Polar-MMV Screening Library” (2021).

molecular target: T1, Arginase-2, mitochondrial (Homo sapiens) (UniProt P78540); assay: in vitro enzyme assay to detect the production of urea directly proportional to the activity of Arginase II; type: functional; design: scale not given: in the data most compounds retested in dose-response had high values; settings: 30 µM
T1 sequence (whole entry): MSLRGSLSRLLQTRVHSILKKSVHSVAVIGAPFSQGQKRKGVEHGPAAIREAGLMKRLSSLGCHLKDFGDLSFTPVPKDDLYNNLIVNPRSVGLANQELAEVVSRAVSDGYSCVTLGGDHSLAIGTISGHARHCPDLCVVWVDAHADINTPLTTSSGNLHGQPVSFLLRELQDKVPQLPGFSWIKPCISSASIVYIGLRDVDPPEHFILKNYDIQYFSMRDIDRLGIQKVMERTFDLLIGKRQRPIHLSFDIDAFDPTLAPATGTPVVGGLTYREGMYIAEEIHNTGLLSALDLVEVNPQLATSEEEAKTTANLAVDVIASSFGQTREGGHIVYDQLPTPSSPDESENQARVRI

SMILES	Percent Effect [%]
Cn1cc(CC2CCN(C(=O)NCc3csc(C4CC4)n3)C2)cn1 (stereo not given)	7.03
CCn1c(NCc2ccccn2)nc2c(C)nn(C)c2c1=O	-5.95
Cc1nn(C)cc1C(=O)N1CCCC(c2nccn2Cc2cscn2)C1 (stereo not given)	-12.4
O=C(Cn1nc2c(cc1=O)CSCC2)N[C@@H](Cc1ccccc1)C(=O)O	11.3
Cc1nc(N2CCN(C(=O)NCc3cscn3)CC2)sc1C	5.95
COc1ccccc1Oc1ncccc1CNC(=O)[C@H](N)CC(C)(C)C	10.3
CNC(=O)[C@H]1C[C@@H]2CN(C(=O)c3occc3C)C[C@@H]2N1S(C)(=O)=O	2.7
Cc1ccc(C(C(=O)O)N2CCCN(Cc3ccccn3)CC2)c(F)c1 (stereo not given)	8.11
CCOCCCNC(=O)c1cc(Br)c2c(c1)OCCO2	0.54
CC1=Nc2c(c(=O)[nH]n2C2CCCCC2)C(c2cccnc2)S1 (stereo not given)	2.7
Cc1ccc2c(c1)CCC2NCc1c(C)nn(CCO)c1C (stereo not given)	3.78
N#Cc1ccc(OCC(O)CN2CCN(c3nccs3)CC2)cc1 (stereo not given)	5.95
Cc1ccc(CNCc2nnc3n2CC(C(F)(F)F)CC3)o1 (stereo not given)	-7.03
CCS(=O)(=O)CC(=O)N1CCCC1c1noc(C2CC2)n1 (stereo not given)	2.7
CCCS(=O)(=O)N1C[C@H](N(C)Cc2ccco2)[C@@H]2OCCC[C@@H]21	11.3
O=C(Cn1nc2c(cc1=O)CCCC2)NC(C(=O)O)c1ccccc1 (stereo not given)	-2.7
O=C(NCc1ccncc1)N(Cc1ccc(F)cc1F)C1CC1	3.78
O=C(O)C1CCN(C(=O)Cn2ccc3c(Cl)cccc32)CC1	10.3
CNC(=O)[C@H]1C[C@@H]2CN(C(=O)c3ccsc3)C[C@@H]2N1S(C)(=O)=O	8.11
O=C(NCCO)c1coc(CN2CCN(c3ccccc3F)CC2)n1	-8.11
CN(C)C(=O)[C@@H]1CCO[C@@H]2CCN(CCOCc3ccccc3)C[C@H]21	2.7

species on record: Homo sapiens; assay: To identify inhibition of the IFN signalling (Jak-Stat) pathway via expression of an eGFP reporter gene under the control of an IFN-stimulated response element (ISRE) containing MxA promoter.; type: functional; design: scale not given: direction of the effect not stated beside the values; settings: 30 µM

SMILES	Percent Effect [%]
CC(C)c1nc(C2CCCN(C(=O)c3ccnc(N(C)C)c3)C2)no1 (stereo not given)	26.1
CC(NC(=O)NCc1cccc(Cl)c1)(C(=O)O)c1ccco1 (stereo not given)	-2.55
Cc1cnc(CN2CCCC(c3cc(C(N)=O)[nH]n3)C2)cn1 (stereo not given)	6.6
Cc1cnn(CC2CCCN2C(=O)c2cccnc2N(C)C)c1 (stereo not given)	-17.9
